Assay outcomes deposited in PubChem BioAssay by Center for Chemical Genomics, University of Michigan.
Dicer inh: human Dicer pre-microRNA cleavage inhibition; cat-ELCCA pre-miR-21 Dicer processing, chemiluminescence; active compounds read high; AID 1347074; Q9UPY3; z-score at 25 µM; 6% of 47,000 active; in the data active = z-score above about 3, passing the limit was not always enough;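 note: plate controls were vehicle for no effect and no enzyme for full effect; higher signal means more uncleaved substrate so more Dicer inhibition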
Target sequence (Q9UPY3 whole entry, looked up): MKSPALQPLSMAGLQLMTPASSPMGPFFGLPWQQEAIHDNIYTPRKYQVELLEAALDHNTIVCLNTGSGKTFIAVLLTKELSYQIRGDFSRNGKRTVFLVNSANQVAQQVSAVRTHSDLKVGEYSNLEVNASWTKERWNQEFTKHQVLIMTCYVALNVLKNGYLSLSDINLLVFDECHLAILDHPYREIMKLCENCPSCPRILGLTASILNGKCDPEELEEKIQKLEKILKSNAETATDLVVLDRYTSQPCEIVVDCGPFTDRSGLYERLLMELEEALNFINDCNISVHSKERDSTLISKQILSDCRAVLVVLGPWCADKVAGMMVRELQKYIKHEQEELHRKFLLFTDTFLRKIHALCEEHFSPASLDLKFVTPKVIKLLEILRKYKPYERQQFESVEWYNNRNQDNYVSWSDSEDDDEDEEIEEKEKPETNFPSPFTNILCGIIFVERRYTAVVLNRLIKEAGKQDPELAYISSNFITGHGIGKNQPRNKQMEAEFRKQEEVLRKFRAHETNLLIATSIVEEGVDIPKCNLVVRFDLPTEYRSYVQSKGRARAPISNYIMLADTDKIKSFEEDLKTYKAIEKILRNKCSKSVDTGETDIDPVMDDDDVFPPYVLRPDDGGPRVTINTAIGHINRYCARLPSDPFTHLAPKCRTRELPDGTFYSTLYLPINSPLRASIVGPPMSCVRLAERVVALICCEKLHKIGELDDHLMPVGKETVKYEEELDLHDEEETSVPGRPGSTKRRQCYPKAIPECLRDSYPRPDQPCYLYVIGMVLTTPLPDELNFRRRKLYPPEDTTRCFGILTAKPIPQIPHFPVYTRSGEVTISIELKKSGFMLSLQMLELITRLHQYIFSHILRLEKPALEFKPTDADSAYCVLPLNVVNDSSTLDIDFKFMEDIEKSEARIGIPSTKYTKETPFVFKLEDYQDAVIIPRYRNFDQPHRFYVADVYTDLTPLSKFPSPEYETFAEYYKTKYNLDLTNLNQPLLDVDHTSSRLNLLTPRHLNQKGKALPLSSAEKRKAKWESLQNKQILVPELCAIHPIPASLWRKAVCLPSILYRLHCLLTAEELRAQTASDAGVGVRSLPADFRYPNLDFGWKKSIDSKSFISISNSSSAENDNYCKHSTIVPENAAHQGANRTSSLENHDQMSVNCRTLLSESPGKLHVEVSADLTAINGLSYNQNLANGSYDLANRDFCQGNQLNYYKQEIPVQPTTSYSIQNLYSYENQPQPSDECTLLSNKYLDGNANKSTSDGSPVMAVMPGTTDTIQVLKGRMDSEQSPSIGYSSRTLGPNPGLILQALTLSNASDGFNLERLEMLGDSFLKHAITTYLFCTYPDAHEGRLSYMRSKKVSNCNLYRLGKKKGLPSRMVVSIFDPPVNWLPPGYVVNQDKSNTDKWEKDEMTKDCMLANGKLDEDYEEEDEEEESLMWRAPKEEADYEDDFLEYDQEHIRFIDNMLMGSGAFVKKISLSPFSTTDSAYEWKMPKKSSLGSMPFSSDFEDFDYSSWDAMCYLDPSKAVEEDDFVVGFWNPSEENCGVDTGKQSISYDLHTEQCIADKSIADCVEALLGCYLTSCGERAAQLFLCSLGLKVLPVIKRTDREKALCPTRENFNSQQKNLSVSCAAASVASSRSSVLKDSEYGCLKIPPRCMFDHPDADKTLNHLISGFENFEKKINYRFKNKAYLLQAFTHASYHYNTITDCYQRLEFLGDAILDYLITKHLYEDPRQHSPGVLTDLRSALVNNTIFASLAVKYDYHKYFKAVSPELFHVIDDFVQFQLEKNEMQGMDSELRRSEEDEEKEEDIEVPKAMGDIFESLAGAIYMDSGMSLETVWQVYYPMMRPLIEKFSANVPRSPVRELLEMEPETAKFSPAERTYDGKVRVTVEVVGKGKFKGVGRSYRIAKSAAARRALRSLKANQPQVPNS
Starred values were filed as active, the others as inactive. Many of the other results were omitted from the sample, so hits are more common in it than they were.

SMILES | Dicer inh
O=c1oc(-c2ccccc2)nc2sc3c(c12)CCCCC3 | 3.1*
O=S(=O)(Nc1ccc(F)cc1)c1cc(Cl)c(Cl)cc1Cl | -0.49
CN(C)c1ccncc1C(O)C(F)(F)F (stereo unspecified) | 0.81
COc1ccc(C2CC(=O)C3=C(C2)Nc2ccccc2NC3c2ccccc2OC(C)C)cc1OC (stereo unspecified) | 0
CCC[C@@H]1C(=O)OC[C@@H]1Cc1cncn1C | -0.32
CCOc1ccccc1C1C(C(=O)OC(C)C)=C(C)Nc2nnnn21 (stereo unspecified) | 4.5*
COc1ccc(C2Oc3ccccc3C3CC(c4ccccc4O)=NN32)c(OC)c1 (stereo unspecified) | 5.6
Cc1ccc(C)c(S(=O)(=O)Nc2ccc3oc4c(c3c2)C(=O)CCC4)c1 | -1.4
COc1ccc(/C(O)=C2\C(=O)C(=O)N(CCCN3CCOCC3)C2c2ccc(C(C)(C)C)cc2)cc1 (stereo unspecified) | 0.33
Cc1cc(C)n(C2=NCCN2)n1 | 0.19
CC(C)(C)OC(=O)N1CCCN(C(=S)Nc2ccccc2N2CCOCC2)CC1 | -0.86
O=C1Nc2ccc(S(=O)(=O)NCCO)c3cccc1c23 | 0.31
Cc1cccc(C(c2c[nH]c3ccccc23)c2c[nH]c3ccccc23)c1O | 1.2
CC(C)(C)NC(=S)N/N=C/c1ccccc1O | 5.7
O=C(O)c1ccc(Nc2ncnc3ccc(Br)cc23)cc1 | 4.9*
O=C(O)c1cc([N+](=O)[O-])ccc1Sc1ccc([N+](=O)[O-])cc1C(=O)O | -0.05
Cc1onc(-c2c(Cl)cccc2Cl)c1NC(=O)OCc1c(F)cccc1Cl | 4*
CCOC(=O)NC(=S)NCc1ccco1 | -0.43
CC(=O)Oc1ccc(C2C(C(=O)OCC(C)C)=C(C)NC3=C2C(=O)CC(c2ccccc2)C3)cc1 (stereo unspecified) | 7*
COC(=O)Cc1nc(-c2ccc(Cl)cc2)sc1C | -1
N#Cc1c(-c2ccc(Cl)cc2)cc(-c2ccccc2)[nH]c1=S | 3.8*
COc1ccc(C2=NN3C(C2)c2cc(OC)ccc2OC3c2cccnc2)cc1 (stereo unspecified) | 4.8*
Cc1cc(C)c2c(n1)sc1c(=O)n(Cc3ccc([N+](=O)[O-])cc3)cnc12 | -0.27
COc1ccc2c(c1)CCc1sc(NC(=O)c3cc(C)on3)nc1-2 | 0.98
O=C(O)CC(CC(=O)O)c1ccc(Cl)cc1Cl | -2.2
SMILES | Dicer inh
O=[N+]([O-])c1ccc(-c2cn3nc(C(F)(F)F)sc3n2)cc1 | 0.03
CCc1ccc(-c2csc(Nc3ccc(S(N)(=O)=O)cc3)n2)cc1 | 7.5
CN1CCN(C(=O)CN(c2ccccc2)S(=O)(=O)N(C)C)CC1 | 1
C/C(=N\NC(=O)c1ccc(C(F)(F)F)cc1)c1ccccc1O | 0.92
Cc1cc(C)c2c(c1)-c1cc(C)nn1C(c1ccc(N3CCOCC3)cc1)N2 (stereo unspecified) | -1.6
CC(=O)c1ccccc1C(=O)c1ccccc1 | -1.2
O=C(Nc1ccc(OC(F)F)cc1)NC1CCN(C(=O)OCc2ccccc2)CC1 | -1.9
O=C1CC(NC2CCN(c3ncc(C(F)(F)F)cc3Cl)CC2)C(=O)N1c1ccc(F)cc1 (stereo unspecified) | -1.4
COc1ccc(-c2noc(CSc3nc(N)c(-c4ccccc4)c(=O)[nH]3)n2)cc1 | 3.9*
COc1ccccc1C1C2=C(Nc3c1c(=O)[nH]c(=O)n3C)c1ccccc1C2=O (stereo unspecified) | -0.58
CCOC(=O)N1CCN(S(=O)(=O)c2ccc(-c3cc(C(F)(F)F)on3)s2)CC1 | -0.57
CCCCOC(=O)/N=C/c1c(O)c2ccccc2oc1=O | 0.7
CCc1ccnc(NS(=O)(=O)c2ccc(C)cc2)c1 | 0.38
N#CCCCN(Cc1ccccc1)Cc1ccccc1 | -0.07
Clc1ccccc1CN1CCN(C2CCCCC2)CC1 | 1.1
COc1ccccc1Nc1cccccc1=O | 2.7
O=c1c2nnn(Cc3ccccc3Cl)c2ncn1Cc1ccc([N+](=O)[O-])cc1 | 1.6
CS(=O)(=O)c1scc(-c2ccccc2)c1C#N | -1.1
Clc1ccccc1N/N=C/Cc1nnnn1-c1ccccc1 | 0.48
CC1=C(C)CC2C(=O)N(c3ccc(N(C)C)cc3)C(=O)C2C1 (stereo unspecified) | 0.61
O=C(c1cnc2cc(-c3ccc(Cl)cc3)nn2c1)c1ccccc1O | -0.69
Cc1ccc(-c2n[nH]c(=O)c3ccccc23)cc1S(=O)(=O)NC(C)(C)C | 0.82
Cc1c(C)c(C)c(NC(=O)/C=C/C(=O)O)c(NC(=O)/C=C/C(=O)O)c1C | -1.4
Cn1c(=O)c2c(nc(Sc3nnc(N)s3)n2C)n(C)c1=O | 3.1*
Cn1c2c(c(=O)n(C)c1=O)C(c1cccc(OC(=O)c3ccccc3)c1)C1=C(N2)c2ccccc2C1=O (stereo unspecified) | 0.51
SMILES | Dicer inh
CC(C)n1c(CN2CCN(c3cccc(Cl)c3)CC2)nc2c1c(=O)n(C)c(=O)n2C | -0.29
CCC1(C)CC(=O)N(c2cc(Cl)cc(Cl)c2)C(=O)C1 | 1.9
CC(C)N(Cc1ccc(N(C)C)cc1)S(=O)(=O)c1cc(Cl)c(Cl)cc1Cl | 2.9
CCOC(=O)c1c(N)oc2c(-c3ccc(C)c(C)c3)c3c(C(=O)OCC)c(N)oc3cc12 | 5*
Oc1ccccc1C1=NN2C(C1)c1ccccc1OC2c1ccccc1 (stereo unspecified) | 2.5
O=C1C(=O)N(CCCn2ccnc2)C(c2cccc(Br)c2)/C1=C(\O)c1ccccc1 (stereo unspecified) | 0.15
CC(=O)c1csc(Nc2ccccc2Cl)n1 | 1.2
Cc1ccc(C)c(NCc2ccc3c(c2)OCO3)c1 | 5.4*
COC(=O)C(C#N)=C(SC)SC | -1.1
CCOC(=O)c1c(C)nc2ccc(Cl)cc2c1-c1ccccc1 | 0.82
CCCSc1sc(C(=O)OC)c2c1C(=O)CC(C)(C)C2 | -0.81
COc1ccc(Oc2c(C(F)(F)F)oc3c(CN4CCCCC4)c(O)ccc3c2=O)cc1 | -0.53
Cc1ccc(C2c3c(oc4ccc(C)cc4c3=O)C(=O)N2c2nccs2)cc1 (stereo unspecified) | 0.13
CC(=O)Cc1ncn(-c2cc(C)on2)n1 | 2.2
CN(C)c1ccc(C2NC(=O)c3ccccc3N2)c(Cl)c1 (stereo unspecified) | -0.32
COC(=O)C1C2C=CC3(CN(Cc4ccccc4)C(=O)C13)O2 (stereo unspecified) | 1.7
COc1ccc(C(Nc2cccc(C)n2)c2ccc3cccnc3c2O)cc1 (stereo unspecified) | 9.1*
CCOC(=O)N1CCC(NC(=O)c2cc(C)cc(C)c2)CC1 | -0.17
Cc1ccc(NC(=O)CCS(=O)(=O)Cc2ccccc2)c(Br)c1 | 4.5*
COc1ccc(Br)cc1CN1CCN(Cc2ccncc2)CC1 | 2.1
CC1(C)Cc2c(c(N3CCOCC3)nc3sc4c(=O)n(-c5ccc(Cl)cc5)cnc4c23)CO1 | 0.66
Cc1ccc(C(=O)N2CCN(c3ncnc4cc(-c5ccc(C(C)(C)C)cc5)sc34)CC2)cc1 | 0
COc1cccc(C2Sc3ccccc3NC3=C2C(=O)c2ccccc23)c1 (stereo unspecified) | -0.15
CCN(CCC#N)c1ccc(N=Nc2c(O)ccc3ccccc23)cc1 | 6.1*
NC(N)=N/N=C/c1ccc(Cl)c(Cl)c1 | 0.83
Cc1nnc(NC(=O)C2c3ccccc3Oc3ccccc32)s1 | 4.9*
COc1ccc(OS(=O)(=O)CS(C)(=O)=O)cc1 | -0.65
